# Assay outcomes: PubChem BioAssay, National Center for Advancing Translational Sciences (NCATS)
# Most compounds without a hit are left out; they make up all but 2.2% or so of the library.
# FUS yeast rescue = FUS proteinopathy suppression in yeast | Potency, µM (top dose mostly 76.6 µM), actives largely listed as activators | S. cerevisiae FUS-expressing, growth rescue, OD600, 24 h | AID 1347120 | 390,000 tested, 0.24% active;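 also: plate controls were DMSO vehicle for no effect and reference control for full effect; nearly all actives have a fitted effect of over 55% in size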
#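 Steps: raffinose overnight preculture; dilution to OD 0.005 in 2% galactose minimal medium; compound addition (concentration series); 24hr at 30C, 99% humidity; absorbance read at 600 nm.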
# Mito fusion yeast = inhibitors of mitochondrial division or activators of mitochondrial fusion | Potency, µM (titrated, usually from 46.1 µM), inactives show at the top dose growth rescue (activation), actives largely listed as activators | 320,000 tested, 0.23% active | S. cerevisiae fusion-defective mutant growth rescue, CellTiterGlo 48 h; also: % of control where 0% means no effect; nearly all actives have a fitted effect of over 45% in size
#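 Yeast fusion mutant, YPEG (non-fermentable carbon), compound, 48 h at 37C non-permissive; CellTiterGlo added, 10 min RT, luminescence read. Rescued growth = division inhibition.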
# TDP43 rescue = TDP-43 toxicity inhibition in yeast. TDP-43 expressing yeast growth rescue, BacTiter-Glo, 24 h. Potency, µM (top dose mostly 46.1 µM), for inactives: at the top dose growth rescue (activation), usual class: activators. 410,000 tested, 1.8% active. AID 652104; also: % of control where 0% means no effect; nearly all actives have a fitted effect of over 50% in size
#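 Luminescence from BacTiter-Glo reports growth of TDP-43-expressing yeast after 24 hr at 30 deg C with compound. Cells were raffinose-pregrown to mid-log, then seeded in galactose medium at OD600=0.02.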
# Abeta yeast res = compounds reversing amyloid beta toxicity in yeast | yeast expressing A-beta42, growth rescue, OD600, 48 h; response scale: 0% DMSO, 100% iron-clioquinol control | 410,000 tested, 0.063% active | Potency, µM (top dose mostly 46.1 µM), actives largely listed as activators; also: nearly all actives have a fitted effect of over 55% in size
#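 Yeast growth medium received pinned compounds, then yeast cells expressing toxic A-beta were added; plates incubated at 30 C for 48 hr. Growth read as absorbance at 600 nm, normalized to DMSO and equimolar FeCl3 plus clioquinol controls.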
# aSyn yeast inh = alpha-synuclein toxicity inhibition in yeast. Yeast expressing alpha-synuclein, growth rescue, BacTiter-Glo, 24 h. Potency, µM (series often up to 46.1 µM), for inactives: top-dose growth rescue (activation), hits mostly activators. 370,000 tested, 0.14% active; also: % of control where 0% means no effect; nearly all actives have a fitted effect of over 65% in size
#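 Readout is rescue of growth in alpha-synuclein-expressing yeast, so inhibitors of toxicity appear as activators. Growth after 24 hr at 30 deg C in galactose medium is quantified by luminescence.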
# Numbers without * were called inactive; i = inactive; ? = inconclusive; · = no result shown; ! = not active in a repeat; [ ] = dose if it differs, or a comment. Calls follow the shape of the dose curve; as a rule, active = well fitted curve in the direction sought with a large enough effect; inconclusive = small, poorly fitted or top-dose-only effect, or another doubt; inactive = no such curve, though single readings can be large; an effect the other way counts as inactive or inconclusive. Potency is read from the fitted curve at half-maximal effect.
SMILES,FUS yeast rescue,Mito fusion yeast,TDP43 rescue,Abeta yeast res,aSyn yeast inh
Cc1ccc(-c2ccc(=O)n(CC(=O)NCCc3ccc(Cl)cc3)n2)cc1,i,·,22µM*,i,·
CC(=O)c1cccc(-c2ccnc3c2CC(C(=O)Nc2ccc4c(c2)OCO4)O3)c1 (configuration not stated),?,·,25µM*,i,14%
C#CCCCCCCCCC(=O)NCCCC,i,5%,3%,i,6%
COc1ccc(F)cc1-c1cc(C(=O)NCc2cccc(Cl)c2)[nH]n1,i,·,14µM*,i,24%
O=C(c1cc2ccc3cccnc3c2[nH]1)N1CCN(c2ccc(Cl)cc2)CC1,i,·,-6%,i,·
O=C(CSc1nc(=O)[nH]c2c1CCCC2)NCc1ccc(F)cc1,i,·,9%,i,·
O=C(OCc1ccc(Br)cc1)c1cccc(S(=O)(=O)N2CCCC2)c1,i,?,0%,i,-6%
CN(CC(=O)Nc1cccc(F)c1)C(=O)CSc1ccccc1,i,-7%,-3%,i,-2%
O=C(Cn1nnc(-c2ccc(N3CCOCC3)cc2)n1)c1cccc(F)c1,i,·,·,·,·
C(=Nc1ccc2ccccc2n1)c1ccccn1,·,·,·,·,2%
Cc1ccc(CN(C)C(=O)c2cccc(S(=O)(=O)N3CCc4ccccc4C3)c2)o1,i,6%,35µM*,i,2%[1.84 µM]
N#Cc1cccc(-c2csc(C(O)(c3ccccc3)C(F)(F)F)n2)c1 (configuration not stated),i,·,-80%,13µM*,-50%
CCOC(=O)c1cccc(NC(=O)Cc2ccc(NC(=O)N3CCCCc4ccccc43)cc2)c1,i,·,32%,i,·
CSc1nc2ncc3c(n2n1)CC1c2ccccc2CCN1C3=O (configuration not stated),i,25%,16µM*,i,·
CCCCN1C(C(=O)c2ccccc2)=C(OC(C)=O)c2ccccc2S1(=O)=O,i,·,4%,i,·
Cc1ccccc1CC1C(=O)Nc2ccc(Br)cc21 (configuration not stated),i,·,13µM*,?,·
Cc1cc(NC(=O)c2ccccc2-c2ccccc2)ccc1Br,i,2%,0%,13µM*,-13%
OCC[C@@H]1C[C@@H](O)[C@H](O)[C@]2(CCc3ccccc3CO2)O1,i,3%,3%,i,-1%
CC[C@H](C)C1OC(=O)[C@@H](C)[C@@H](CC)NC(=O)[C@H](C)N(C)C(=O)C(C)(C)C(=O)C(C)NC(=O)[C@H](Cc2ccc(OC)cc2)N(C)C(=O)[C@H](C(C)C)N(C)C(=O)CNC(=O)[C@H](CC(C)C)N(C)C(=O)CNC1=O (some centres not stated),?,·,-5%,i,14%
O=C(O)c1cccc2c1C(=O)N(CC1CCCO1)C2 (configuration not stated),i,-1%,18%[9.22 µM],i,0%
Cc1ccc(C)c(N2CCN(C(=O)c3cc4sccc4n3C)CC2)c1,?,0%,14%,i,0%
Cc1cccc(Cn2c(=O)n(Cc3ccc(C(=O)NC4CCN(Cc5ccccc5)CC4)cc3)c(=O)c3ccccc32)c1,i,·,17%,i,·
O=C(NCc1cccc(Cl)c1)c1ccc2c(Cl)c3c(nc2c1)CCCC3,i,·,11µM*,i,·
Cc1cc(F)ccc1NC(=O)CCS(=O)(=O)c1cc2c3c(c1)CCN3C(=O)CC2,i,·,22%,i,·
C/C(=N\NC(=O)c1ccccc1O)C1C(=O)c2ccccc2C1=O,i,1%,-7%,i,·
SMILES,FUS yeast rescue,Mito fusion yeast,TDP43 rescue,Abeta yeast res,aSyn yeast inh
N/C(=N\OC(=O)CCCOc1ccccc1)c1ccccc1,i,1%,25µM*,i,1%
CC(C)c1ccc(NC(=O)CSC2=Nc3ccccc3C3=NC(CC(=O)NCc4cccs4)C(=O)N23)cc1 (configuration not stated),i,·,?,13µM*,·
O=C(CNc1ccc2ccccc2c1)N/N=C/c1cc2ccccc2nc1Cl,i,14µM*,17%,i,5%
Cc1ccccc1OCC(=O)Nc1ccc2nc(SCC(=O)N(C)c3ccccc3)sc2c1,i,·,10%,i,·
Cc1nc2c(-c3ccc(F)cc3)c(C)nn2c(C)c1CCC(=O)NCc1ccc(Cl)cc1,i,·,-7%,i,·
CCc1ccccc1Oc1nc(NC(C)C)nc2ccsc12,i,·,20µM*,i,-16%
Cc1ccc(OCC(=O)N(Cc2sccc2C)C2CCS(=O)(=O)C2)cc1 (configuration not stated),i,·,16%,i,·
CC1=CC(=O)Nc2ccccc2S1,·,·,10%,i,10%
OC(c1cccc(Cl)c1)c1nc(-c2cccc3cccnc23)cs1 (configuration not stated),i,·,?,?,18µM*
O=C(/C=C/c1ccc2c(c1)OCO2)N1CCN(c2ccccc2F)CC1,·,6%,35µM*,i,5%
CCOC(=O)c1sc(N2C(=O)c3oc4ccc(F)cc4c(=O)c3C2c2ccc(C)cc2)nc1C (configuration not stated),·,·,·,·,-3%
O=C(Nc1cccc(-c2nc3cccnc3s2)c1)c1ccco1,i,?,10µM*,i,-7%
Cc1nc(Nc2nc3c(c(=O)[nH]2)CCC3)nc2ccccc12,i,·,14µM*,i,11µM*
CCc1ccc(NC(=O)CSc2nccn2-c2cccc(C)c2C)cc1,i,·,32µM*,i,?
O=S(=O)(Nc1ccc2c(c1)OCCO2)c1ccc(F)c(F)c1,i,16%,?,i,0%
COc1cnn(C(C)(C)C)c(=O)c1Cl,i,1%,-16%,i,0%
COc1ccc(NC(=O)c2cccc(N3CCCS3(=O)=O)c2)cc1,i,·,24%,i,·
O=C(COc1ccccc1)Nc1nnc(-c2ccc(F)cc2)o1,i,-1%,?,?,18µM*
Fc1ccccc1NC(=S)Nc1ccc(Br)cc1,i,-1%,13µM*,i,-41%
COc1ccc(C=O)cc1COc1ccc(F)cc1F,i,3%,25%,i,-10%
C=CCn1c(C)cc(C(=O)CSc2nc3ccccc3c(=O)[nH]2)c1C,i,-20%,10µM*,i,2%
Cc1cc(C)nc(Nc2cccc(Cl)c2)n1,i,-1%,8.9µM*,i,0%
Cc1noc(-c2ccc(N3CCCCC3)c([N+](=O)[O-])c2)n1,i,·,18µM*,i,·
O=C(c1ccncc1F)N1CCC(n2nnc3ncccc32)CC1,i,·,·,·,·
Oc1ccc2[nH]cc(CCc3ccccc3)c2c1-c1ccccc1,i,·,·,·,·
CN=C(Nc1cccc(Cl)c1)SC1CC(=O)N(c2ccc(OC)cc2)C1=O (configuration not stated),i,1%,29%[9.22 µM],8.9µM*,?
